# From PubChem BioAssay
# Hits are enriched below; roughly 8.2% of the tested compounds scored in any of these assays.
# KB-V1 cytotox – kills drug-selected multidrug resistant KB-V1 cells. KB-V1 MDR cells viability, CellTiter-Glo, 72 h. Potency, µM (series often up to 46.1 µM), usual class: cytotoxic. hit rate 3.4% among 400,000; further: on the % scale 0 is the no-effect control and ±100 the full control effect; nearly all actives have a fitted effect of over 60% in size
#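 Potencies derive from concentration-effect curves fitted to normalized luminescence (CellTiter-Glo) of KB-V1 cells treated for 72 h at 37 degrees C in phenol-red-free DMEM containing 10% FBS.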
# KB-3-1 cytotox – kills parental KB-3-1 adenocarcinoma cells; KB-3-1 viability, CellTiter-Glo ATP luminescence, 72 h; Potency, µM (titrated, usually from 46.1 µM), usual class: cytotoxic; hit rate 1.4% among 400,000; AID 1347075; further: on the % scale 0 is the no-effect control and ±100 the full control effect; nearly all actives have a fitted effect of over 60% in size
#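 Here the drug-naive KB-3-1 line serves as comparator for MDR sub-line selectivity; cells received compound titrations, 72 h at 37 °C, then CellTiter-Glo readout.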
# SW480 rerep – inducers of DNA re-replication in SW480 colon cancer cells; SW480 DNA re-replication, Hoechst DNA content imaging, 48 h; Potency, µM (series often up to 46.1 µM), inactives show at the top dose re-replication activation, hits mostly activators; hit rate 1.8% among 340,000; further: % of control where 0% means no effect; nearly all actives have a fitted effect of over 55% in size
#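 Treated cells incubate 48 hr (37 C, 5% CO2), are stained 40 min with Hoechst, and nuclear fluorescence is enumerated; a rise in nuclei with high DNA signal marks re-replication.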
# ELG1 repair inh – blocks ELG1-dependent DNA repair in HEK293T cells | hit rate 2.3% among 330,000 | HEK293T ELG1-luciferase reporter, luminescence, 16 h; DNA damage induced by 5-fluorouridine | Potency, µM (highest dose often 46.1 µM), for inactives: at the highest dose activity change, negative = inhibition, hits mostly inhibitors | AID 504467; further: on the % scale 0 is the no-effect control and ±100 the full control effect; nearly all actives have a fitted effect of over 55% in size
#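 Quantitative HTS, concentration-response format. 2,000 cells/well co-treated with 5-fluorouridine and compound, 16 hr in 5% CO2 at 37 °C; ONE-Glo luminescence read after 30 min.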
# MCF10A rereplic – induces DNA re-replication in MCF 10a normal breast cells; MCF 10A DNA re-replication, Hoechst nuclear intensity, 48 h; Potency, µM (series often up to 46.1 µM), without a hit: top-dose activity, positive = re-replication, usual class: activators; AID 624296; hit rate 2.9% among 350,000; further: % of control where 0% means no effect; nearly all actives have a fitted effect of over 50% in size
# Active calls of the source: *; i = inactive; ? = inconclusive; nt = no result shown. The call rests on the fitted dose curve; in most records, active means well fitted curve in the direction sought with a large enough effect; inconclusive means small, poorly fitted or top-dose-only effect, or another doubt; inactive means no such curve, though single readings can be large; an effect the other way counts as inactive or inconclusive. Potency means the concentration at half of the fitted maximal effect.
SMILES,KB-V1 cytotox,KB-3-1 cytotox,SW480 rerep,ELG1 repair inh,MCF10A rereplic
NCCCn1c(C(=O)c2cc(Cl)c(N)c(Cl)c2)c2ccc(C(F)(F)F)cc2[n+]1[O-],i,i,-9%,22%,0%
COC(=O)[C@@]12C[C@@H](CC(=O)N3CCOCC3)C(=O)N(Cc3ccc4c(c3)OCO4)C1=CCC(C)(C)C2,?,i,nt,nt,nt
COc1ccc(NC(=O)c2cccc(NC(=O)c3ccccc3)c2)cc1,i,i,-1%,23%,6%
CC(=O)c1cccc(NC(=O)COc2ccccc2)c1,i,i,-10%,?,8%
COc1ccc(NC(=O)/C(Cl)=C(/Cl)S(=O)Cc2ccccc2Cl)cn1 (centres undefined),?,18µM*,?,15µM*,1µM*
COc1ccccc1N1CCN(C(=O)c2nc(SC)ncc2Cl)CC1,4.1µM*,4.1µM*,nt,nt,nt
NC(c1ccccc1)c1csc(Nc2ccc(C(F)(F)F)cn2)n1 (centres undefined),i,i,nt,nt,nt
Cc1ccc(S(=O)(=O)N2C(=O)[C@@H]3Cc4ccccc4CN3C2=O)cc1,i,i,21%,2%,0%
COc1ccc(OCC(=O)C2CC2)c(C#N)c1,i,i,15%,?,1%
COc1ccc(-c2ccccc2)cc1NCc1ccc(OC)c(OC)c1,16µM*,i,-7%,3%,11%
O=C(CSc1n[nH]c(-c2ccncc2)n1)Nc1ccc(F)cc1,i,i,3%,-1%,0%
O/N=C(/C[n+]1ccsc1)c1ccc(I)cc1,i,i,nt,nt,nt
CCO[C@@H]1OC(C(=O)N2CCOCC2)=C[C@H](c2ccc(C(F)(F)F)cc2)[C@H]1CCCO,i,?,-3%,-15%,-8%
COc1ccc(CCNC(=O)c2cccc(C(=O)NCCc3ccc(OC)cc3)n2)cc1,18µM*,i,-3%,nt,13%
CNC(=O)C[C@H]1C(=O)N(c2ccccc2)C[C@@H]1C,i,?,nt,nt,nt
Cc1c(-c2cccc(Cl)c2)nc2ccccc2c1C(=O)OCC(=O)Nc1ccc2c(c1)OCO2,?,?,3%,18µM*,14%
N#C/C(=C\Nc1ccc2cn[nH]c2c1)c1nc(-c2ccccc2)cs1,i,i,3%,15%,16µM*
CC1CCN(S(=O)(=O)c2cn(CC(=O)Nc3ccc(F)c(Cl)c3)c(=O)c3ccccc23)CC1,i,?,nt,nt,nt
Cc1ccc2nc(/C(C#N)=C\c3ccc([N+](=O)[O-])o3)[nH]c2c1,i,i,?,-17%,9.2µM*
Nc1ccc(C(=O)N2CCCC2)cc1,i,i,-3%,?,-1%
CC(C)c1nc2ccccc2c2nnc(SCC(=O)NCc3ccco3)n12,4.1µM*,?,14%,-10%,?
COc1cccc(C2=NOC(C(=O)Nc3cccnc3)C2)c1 (centres undefined),16µM*,i,0%,-11%,-5%
Cc1csc(NC(=O)CCn2c(=O)sc3ccccc32)n1,23µM*,i,-9%,?,?
Cc1oc2ccc(OS(C)(=O)=O)cc2c1C(=O)OC(C)C,13µM*,i,1%,-2%,-11%
Cc1cccc(S(=O)(=O)NC(=O)C2(C)CCN2C(=O)c2c(C)noc2C)c1 (centres undefined),i,i,nt,nt,nt
CNC(=S)N(Cc1cccs1)Cc1cc2ccc(OC)cc2[nH]c1=O,?,i,1%,?,13%
Cc1coc2c(C)c3oc(=O)c(CCC(=O)N(C)CC(=O)O)c(C)c3cc12,i,i,-4%,1%,-1%
Cc1cccc(OCCCC(=O)Nc2nc3ccccc3[nH]2)c1,21µM*,?,15%,?,9%
Fc1ccccc1-c1nnc2c3ccccc3nc(N3CCOCC3)n12,i,i,0%,7%,2%
O=C(COc1ccccc1/C=C1\SC(=S)NC1=O)Nc1ccc(F)cc1,i,i,?,?,1.5µM*
